Test results as given in PubChem BioAssay (EPA / NIEHS).
Calls of active or inactive are those of the source. Rule for the calls: active = hit-call score of the fitted dose curve at least 0.9, where 1 is the maximum; inactive = score below 0.9.

experiment: ATG_AP_2_CIS: Attagene CIS-FACTORIAL HepG2 Assay for human Activator Protein 2 (AP-2) (AID 2282932); details: HepG2 AP-2 cis-reporter, Attagene transcription factor profiling; actives raise or lower the signal
Method: ATG_CIS is a cell-based, multiplexed-readout assay that uses HepG2, a human liver cell line, with measurements taken at 24 hours after chemical dosing in a 24-well plate.ATG_AP_2_CIS is one of 52 assay component(s) measured or calculated from the ATG_CIS assay. It is designed to make measurements of mRNA induction, a form of inducible reporter, as detected with fluorescence intensity signals by Reverse transcription polymerase chain reaction (RT-PCR) and Capillary electrophoresis technology.Data from the assay component ATG_AP_2_CIS was analyzed into 1 assay endpoint. This assay endpoint, ATG_AP_2_CIS, was analyzed with bidirectional fitting relative to DMSO as the negative control and baseline of activity. Using a type of inducible reporter, measures of mRNA for gain or loss-of-signal activity can be used to understand the reporter gene at the transcription factor-level as they relate to the gene TFAP2A and TFAP2B and TFAP2D. Furthermore, this assay endpoint can be referred to as a primary readout, because this assay has produced multiple assay endpoints where this one serves a reporter gene function. To generalize the intended target to other relatable targets, this assay endpoint is annotated to the dna binding intended target family, where the subfamily is basic helix-turn-helix leucine zipper.
Human liver HepG2 cells are transiently transfected with multiple reporter transcription units (MRTUs) in 6-well plates using FuGene 6 reagent (Roche; 3 ml FuGene/1 mg DNA). The MRTU constructs are regulated by a cis-regulating element (promoter). […] A major difference between the CIS and TRANS system is that in CIS activities of endogenous TFs are measured, whereas the TRANS assay evaluates changes in activities of exogenous, chimeric NR-Gal4 proteins. […] At the end of 24 hour incubation, total RNA was isolated using TriZol reagent (Invitrogen). The isolated RNA is then reverse-transcribed using oligo(dT) primer and Mo-MLV reverse transcriptase (Invitrogen) with DNAse I (Ambion) treatment for 30 min. The one-tenth of the produced cDNA was amplified by PCR using Taq DNA polymerase (Invitrogen) and two reporter sequence-specific primers. The PCR products were fluorescently labeled by primer extension with 6-arboxyfluorescein (6-FAM) 5'-labeled reporter sequence-specific primer (2 min at 95 C, 20 s at 68 C and 10 min at 72 C) and these products were digested with 5U of HpaI (New England Biolabs) for 2h at 37 C. The fragments were purified using Qiaquick PCR columns (Qiagen), analyzed on an ABI 3130xL genetic analyzer (Applied Biosystems) with peak positions identified by using a set of X-rhodamine (ROX)-labeled MapMarker1000 molecular weight standards (BioVentures). The raw capillary electrophoresis data was processed using Attagraph software (Attagene).

Structure (SMILES)	outcome	AC50
CCC1(C)C(=O)N(Cl)C(=O)N1Cl (stereo not given)	inactive	–
CC(=O)OC1CCCCC1C(C)(C)C (stereo not given)	inactive	–
CCCCCCCCCCCCC	inactive	–
COC(OC)(C(=O)c1ccccc1)c1ccccc1	inactive	–
C=CCCCCCCCCOC(C)=O	inactive	–
CC=C(C)C=CC=C(C)C	inactive	–
Cc1c(O)cccc1O	inactive	–
CC(=O)OCc1ccccc1	inactive	–
CC(c1cc(C(C)(C)C)cc(C(C)(C)C)c1O)c1cc(C(C)(C)C)cc(C(C)(C)C)c1O	inactive	–
C=C(C)[C@@H]1CC=C(C)CC1	inactive	–
C=CCCCCCCCCC=O	inactive	–
CCCCC/C=C\C/C=C\CCCCCCCC(=O)O	inactive	–
C=CC(C)(O)CC/C=C(\C)CC (stereo not given)	inactive	–
CCC(C)N (stereo not given)	inactive	–
O=C(O)c1ccc2c(c1)C(=O)OC2=O	inactive	–
CCCCCCOc1ccc(N)cc1	inactive	–
CCCCCCCCCC[N+](C)(CCCCCCCCCC)CCC[Si](OC)(OC)OC	–	15.3 µM (active)
CC(CC=O)CC(C)(C)C (stereo not given)	inactive	–
CC(C)OC(=O)c1ccccc1	inactive	–
CC1=CCC2CC1C2(C)C (stereo not given)	inactive	–

Structure (SMILES)	outcome	AC50
CC(CC(C)C)=NO	inactive	–
C=C(C)C(=O)OCC(O)COc1ccc(C(C)(C)c2ccc(OCC(O)COC(=O)C(=C)C)cc2)cc1 (stereo not given)	inactive	–
O=C(O)/C=C/c1ccccc1	inactive	–
CC(C)C(=O)OCCc1ccccc1	inactive	–
CCCC/C=C/C=C\C=O	inactive	–
Clc1cc(Cl)c(Cl)c(Cl)c1Cl	inactive	–
CCCCCCCC(=O)OCC(COC(=O)CCCCCCC)OC(=O)CCCCCCC	inactive	–
c1ccc2cnccc2c1	inactive	–
CCCCC1CCC(=O)O1 (stereo not given)	inactive	–
C=CC(=O)OCCCCCCCC(C)C	inactive	–
O=C1CCCCCCCCCCCN1	inactive	–
C=C1C[C@H]2[C@@H]3C=C(C)C4=CC(=O)CC[C@]4(C)[C@H]3CC[C@]2(C)[C@@]1(OC(C)=O)C(C)=O	inactive	–
C=CC(C)(CCC=C(C)C)OC(=O)C=Cc1ccccc1 (stereo not given)	inactive	–
C1CNCCN1	inactive	–
C=Cc1cccc(C)c1	inactive	–
COc1ccc(C(=O)/C(Br)=C\C(=O)O)cc1	inactive	–
C=CC(=O)NCOCCCC	inactive	–
[Cl][Eu]([Cl])[Cl]	inactive	–
C/C=C/C=C/CCCCCCCO	inactive	–
CN1CCN(C)CC1	inactive	–
